High-throughput results deposited in PubChem BioAssay by The Scripps Research Institute Molecular Screening Center.
PLC-beta3 inh – blocks human PLC-beta3 enzyme activity; AID 720704; actives 0.18% (n = 370,000); Purified PLC-beta3, fluorogenic substrate, fluorescence; Q01970; inhibition, % at 12.2 µM; in the data active means inhibition above about 11%
ADAM10 inh – inhibits human ADAM10; O14672; recombinant ADAM10, EDANS/DABCYL FRET peptide cleavage, 3 h; inhibition, % at 7 µM; actives 0.62% (n = 370,000); AID 720582;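 active means inhibition above a per-campaign cutoff equal to the mean of compounds falling between control-based bounds plus 3 SD, cut at about 20% in these data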
sPLA2-III inh – Blocks human group III sPLA2 activity; QFRET BODIPY PC-A2 liposome hydrolysis, fluorescence; actives 0.56% (n = 370,000); inhibition, % at 12.2 µM;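 active means inhibition above mean plus 3 SD of compounds lying within the high and low control bounds, cut at about 19% in these data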
ADAM17 inh – ADAM17 inhibition, QFRET primary screen; inhibition, % at 6.95 µM; AID 720648; recombinant ADAM17, EDANS/DABCYL FRET peptide cleavage; P78536; actives 0.83% (n = 370,000);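 active means inhibition above the mean of compounds lying between control limits plus 3 SD, set per campaign, cut at about 8.5% in these data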
proKLK7 act – proKLK7 (human) activation, primary screen. P49862. purified proKLK7, EDANS-DABCYL substrate fluorescence; 100% is mature enzyme control, 0% vehicle. activation, % at 7 µM. actives 0.9% (n = 370,000). AID 652039;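 active means activation above the mean of all tested compounds plus 3 SD, computed per campaign excluding outliers beyond control limits, cut at about 13% in these data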
Target sequence (P49862 whole entry, looked up): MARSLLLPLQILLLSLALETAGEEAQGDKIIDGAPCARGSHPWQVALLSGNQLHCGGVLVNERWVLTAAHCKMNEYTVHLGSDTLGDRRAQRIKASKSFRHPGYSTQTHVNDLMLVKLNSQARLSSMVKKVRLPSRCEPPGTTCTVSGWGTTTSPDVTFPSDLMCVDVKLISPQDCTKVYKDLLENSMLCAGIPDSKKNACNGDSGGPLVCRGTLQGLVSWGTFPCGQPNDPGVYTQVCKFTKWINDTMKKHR
PLCg1 inh – blocks human PLC-gamma1 enzyme activity. purified PLC-gamma1, fluorogenic substrate, fluorescence. inhibition, % at 12.2 µM. actives 0.84% (n = 370,000). AID 720700; in the data active means inhibition above about 9.5%
sPLA2 confirm – human GIII-sPLA2 inhibition, confirmation; shares compounds with sPLA2-III inh; inhibition, % at 12.2 µM; actives 34% (n = 2,000); AID 743280; recombinant hGIII-sPLA2, BODIPY PC-A2 QFRET fluorescence;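 active means mean inhibition across triplicates above the hit cutoff set in the earlier primary screen, cut at about 19% in these data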
535nm interf – optically interferes with 535nm fluorescence in sPLA2 counter-screen. shares compounds with sPLA2-III inh. inhibition, % at 12.2 µM. BODIPY FL product fluorescence interference, QFRET. actives 8.5% (n = 2,000);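 active means average inhibition above the solvent-only control mean plus 3 SD, cut at about 6% in these data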
535nm interf DR – interferes with 535nm fluorescence in dose response counter-screen | shares compounds with sPLA2-III inh | BODIPY FL product fluorescence interference, cell-free | IC50, µM | 240 tested, under 10 active;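 active means IC50 at or below 10 µM; inactive means IC50 above 10 µM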
Large screens that a line does not name were inactive (follow-up assays come after a bar, where shown). Compounds with a hit are over-represented: about 3.4% of the library has one in this group of screens.

O=C(O)C1C2C=CC(O2)C1C(=O)Nc1cccc(C(F)(F)F)c1 (centres undefined)	none
COc1ccccc1N(C(C)=O)C1=C(Cl)C(=O)c2ccccc2C1=O	sPLA2-III inh 21 | sPLA2 confirm 38 | 535nm interf inactive | 535nm interf DR inactive
CC(C)c1nccn1S(=O)(=O)c1cccc([N+](=O)[O-])c1	sPLA2-III inh 19.2 | sPLA2 confirm inactive | 535nm interf inactive
COc1ccc(NCc2ccc([N+](=O)[O-])s2)c(OC)c1	sPLA2-III inh 25 | sPLA2 confirm inactive | 535nm interf inactive
Cc1ccc(OCCCCN(C)Cc2ccccc2)c(Br)c1	none
CC1(C)OC(C)(C)C(=N/O)/C1=N\N	none
C[C@H](O)[C@@H]1C(=O)N2CCc3c([nH]c4cccc(-c5ccccc5)c34)[C@@H]2C[C@@H]1N(C)CC1CCCCC1	none
CSC1=NCCCN1C(=O)c1c(-c2ccccc2Cl)noc1C	sPLA2-III inh 22.5 | sPLA2 confirm inactive | 535nm interf inactive
CCOc1cc(CNc2ncc(-c3ccc(OC)cc3)n2C)ccc1O	sPLA2-III inh 20.1 | sPLA2 confirm inactive | 535nm interf inactive
Cc1c(Cl)cccc1NC(=S)NCCc1ccc(C(F)(F)F)cc1	none
O=C(CCc1c[nH]c2ccccc12)OCC(=O)c1ccccc1	none
Cn1c(=O)[nH]c(=O)c2c1nc(Sc1ccccc1)n2CCc1ccccc1	none
C=CCn1c(=S)[nH]c2cc(C(=O)Nc3ccc(OC)c(OC)c3)ccc2c1=O	none
Cc1ccccc1NC(=O)Nc1ccccn1	sPLA2-III inh 20 | sPLA2 confirm inactive | 535nm interf inactive
CCC(C)[C@H]1CNC(=S)N1CCc1cc(C(F)(F)F)cc(C(F)(F)F)c1 (some centres undefined)	none
CCCCN(CC)CCNC(=O)CN1C(=O)COc2ccc(S(=O)(=O)N3CCCC3)cc21	none
COc1ccc(/C=C/C(=O)OCC(=O)NC(=O)NC(C)(C)C)cc1	none
CC[C@H](NC(=O)[C@@H](Cc1ccccc1)NC(=O)[C@H]1O[C@@H](n2ccc(=O)[nH]c2=O)[C@H](O)[C@@H]1O)c1ccccc1	none
COc1ccc(-n2c(C)cc(C)c(C(C)=O)c2=S)cc1	sPLA2-III inh 20 | sPLA2 confirm inactive | 535nm interf inactive
COc1ccc(NC(=S)NCCN2CCOCC2)cc1	none
COc1cc2c(cc1OC)CN(C(=O)c1cc(S(=O)(=O)N3CCOCC3)ccc1C)CC2	none
CC(C)Cc1cc(C(=O)N2CCCC(CO)(Cc3ccc(F)cc3F)C2)n[nH]1 (centres undefined)	none
CCC(CC)C(=O)Nc1cccc(C(=O)Nc2ccc(S(N)(=O)=O)cc2)c1	none
CC(N=C1NS(=O)(=O)c2ccccc21)C(=O)NCc1ccncc1 (centres undefined)	none
CCn1c(-c2cccn(Cc3ccc(Cl)cc3Cl)c2=O)n[nH]c1=S	sPLA2-III inh 21 | sPLA2 confirm 33 | 535nm interf inactive | 535nm interf DR inactive
S=c1[nH]nc(-c2ccccc2Br)n1Cc1ccccc1	sPLA2-III inh 26 | sPLA2 confirm inactive | 535nm interf inactive
O=C(NCc1ccccc1)[C@@H]1CCCN1C(=O)[C@H]1CCCN1C(=O)c1ccc(Cl)cc1	sPLA2-III inh 21 | sPLA2 confirm inactive | 535nm interf inactive
Cc1cccc(C)c1NC(=O)c1cccc2c1-c1ccccc1C2=O	sPLA2-III inh 21.6 | sPLA2 confirm inactive | 535nm interf inactive
c1ccc(N2CCN(c3ccccc3)C2c2cccnc2)cc1	sPLA2-III inh 24 | sPLA2 confirm inactive | 535nm interf inactive
C=CCS/C(N)=N\N=C\c1c(O)ccc2ccccc12	sPLA2-III inh 20.3 | sPLA2 confirm 28.8 | 535nm interf inactive | 535nm interf DR inactive
CCN(CC(O)Cn1c2ccccc2c2ccccc21)S(=O)(=O)c1ccc(F)cc1 (centres undefined)	none
CCn1c2ccccc2c2cc(NC(=O)CSc3nnnn3-c3ccccc3)ccc21	none
COC(=O)C1CC2(C(=O)OC)CC(C(=O)OC)(CC(C(=O)OC)C2=O)C1=O (centres undefined)	none
O=C(NCc1ccc2c(c1)OCO2)c1cccc(S(=O)(=O)N2CCCC2)c1	none
COC(=O)[C@]12C[C@H](CC(=O)N3CCN(C(=O)C4CC4)CC3)C(=O)N(Cc3ccc4c(c3)OCO4)C1=C[C@H](COCc1ccccc1)O[C@@H]2C	none
Cc1cccc(C(=O)NC(=S)NNC(=O)c2ccc(Cl)cc2)c1	sPLA2-III inh 24 | sPLA2 confirm 40 | 535nm interf inactive | 535nm interf DR inactive
COc1ccc(CCN(C(=S)Nc2ccccc2)C2CC(=O)N(c3ccccc3)C2=O)cc1 (centres undefined)	none
Cc1cc(C)nc(Sc2ccc([N+](=O)[O-])cc2[N+](=O)[O-])n1	sPLA2-III inh 20.3 | sPLA2 confirm inactive | 535nm interf inactive
COc1ccc(C(C)(C)C)cc1NC(=S)NCCN1CCOCC1	sPLA2-III inh 19.9 | sPLA2 confirm inactive | 535nm interf inactive
O=C(N[C@H](Cc1ccccc1)C(=O)N1CCN(Cc2ccccn2)CC1)[C@H]1O[C@@H](n2ccc(=O)[nH]c2=O)[C@H](O)[C@@H]1O	none
CCCNC(=O)c1ccc2c(=O)c(O)c(-c3ccc(Cl)c([N+](=O)[O-])c3)[nH]c2c1	sPLA2-III inh 20 | sPLA2 confirm inactive | 535nm interf inactive
COc1ccc(CCN2CCCn3c2nc2c3c(=O)n(CC(C)C)c(=O)n2C)cc1OC	sPLA2-III inh 24.1 | sPLA2 confirm inactive | 535nm interf inactive
CCc1ccc(N2C(=O)Nc3ccc(Br)cc3C2(O)C(=O)NCCN(C)C)cc1 (centres undefined)	sPLA2-III inh 20 | sPLA2 confirm inactive | 535nm interf inactive
NC(=O)Cc1cn(-c2ncc(C(F)(F)F)cc2Cl)c2ccccc12	sPLA2-III inh 34 | sPLA2 confirm inactive | 535nm interf inactive
COc1cc(/C=C2\CCCc3c2nc2ccccc2c3C(=O)O)cc(OC)c1O	none
CC(C)Cc1c2c([nH]c(=S)c1C#N)CCCC2	sPLA2-III inh 20.3 | sPLA2 confirm 30.4 | 535nm interf inactive | 535nm interf DR inactive
COc1ccccc1C(CC(=O)O)c1ccc2c(c1)OCO2 (centres undefined)	none
Cc1ccc(S(=O)(=O)N(C)CCCC(=O)Nc2ccccn2)cc1	sPLA2-III inh 19.6 | sPLA2 confirm inactive | 535nm interf inactive
COC(=O)C1(C)CCc2cc(OC)ccc2C1=O (centres undefined)	none
Cc1nc2ccccn2c1CN(C)C(=O)C1CCC(=O)N(Cc2cccc(F)c2)C1 (centres undefined)	none
CCN1CCN(c2c(S(=O)(=O)c3ccc(Cl)cc3)cnc3ccccc23)CC1	none
